# Where “and” joins values, the source holds several entries; their conditions need not be identical. Equal values may be shown once. Records with an inconclusive call do not appear. Entries that show only a call come without a potency. More than one record can exist for a structure, and the calls need not agree. Calls of active or inactive are those of the source. Unless noted, the call rests on the fitted dose curve; in most records, active means well fitted curve in the direction sought with a large enough effect in the repeat runs; inconclusive means weak or mixed curves; inactive means no such curve, though single readings can be large; an effect the other way counts as inactive or inconclusive.
# What was measured:
# [1] = qHTS assay to identify small molecule antagonists of the sonic hedgehog signaling (Shh) pathway (AID 1259369; calls by dose curve; further: nearly all actives have a fitted effect of over 45% in size; further: potency means the concentration at half of the fitted maximal effect)
# Outline: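 Inhibition of Shh signalling is measured as reduced Gli1-response-element firefly luciferase output in an NIH/3T3-derived stable reporter clone stimulated with conditioned medium for 24hr.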
# [2] = target: Estrogen receptor beta (Homo sapiens) (UniProt Q92731); assay: qHTS assay to identify small molecule agonists of the estrogen receptor beta (ER-beta) signaling pathway (AID 1259377; active means well fitted activation curve with a large enough effect in the signal ratio in the repeat runs, not every such curve was filed as active; the % refers to the signal ratio; further: potency means the concentration at half of the fitted maximal effect)
# Estrogen receptor beta (Homo sapiens), sequence (Q92731 whole entry, looked up): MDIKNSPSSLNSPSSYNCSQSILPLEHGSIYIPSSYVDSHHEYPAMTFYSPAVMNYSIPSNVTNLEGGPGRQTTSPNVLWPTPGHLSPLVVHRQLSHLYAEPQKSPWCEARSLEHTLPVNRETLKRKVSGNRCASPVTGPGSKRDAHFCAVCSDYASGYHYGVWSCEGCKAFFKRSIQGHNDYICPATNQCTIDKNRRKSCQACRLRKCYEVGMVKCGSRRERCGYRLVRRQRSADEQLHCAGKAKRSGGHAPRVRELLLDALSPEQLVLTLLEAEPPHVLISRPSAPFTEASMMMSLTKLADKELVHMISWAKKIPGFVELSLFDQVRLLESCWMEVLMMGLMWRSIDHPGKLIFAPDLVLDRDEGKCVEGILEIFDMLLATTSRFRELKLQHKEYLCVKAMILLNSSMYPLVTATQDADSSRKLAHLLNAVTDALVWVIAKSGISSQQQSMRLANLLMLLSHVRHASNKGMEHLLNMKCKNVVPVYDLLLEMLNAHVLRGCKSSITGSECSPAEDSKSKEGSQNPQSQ
# Outline: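 Reporter cells (HEK293T, ER-beta-UAS-bla) receive compounds or DMSO after a 6 hr pre-incubation. They then incubate 16 hr at 37C/5% CO2, and fluorescence from LiveBLAzer B/G substrate is measured after 2 hours at room temperature.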
# [3] = target: Estrogen receptor beta (Homo sapiens) (UniProt Q92731); assay: qHTS assay to identify small molecule antagonists of the estrogen receptor beta (ER-beta) signaling pathway (AID 1259378; active means well fitted inhibition curve with a large enough effect in the signal ratio in the repeat runs, not every such curve was filed as active; the % refers to the signal ratio)
# Outline: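 ER-beta-UAS-bla HEK293T (GripTite) cells in 2% charcoal-stripped FBS medium were preincubated 6 hr at 37C, dosed with compound, then stimulated with 1 nM E2 (final) for 16 hr; beta-lactamase reporter read by B/G FRET fluorescence after 2 hr substrate loading.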
# [4] = qHTS assay to identify small molecule agonists of the androgen receptor (AR) signaling pathway in the presence of an antagonist - cell viability counter screen (AID 1259379); further: nearly all actives have a fitted effect of over 25% in size; further: potency means the concentration at half of the fitted maximal effect
# Outline: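 Fluorescence from CellTiter-Fluor, added after 15 hr and read 1 hr later, gave cell viability. Cells were MDA-kb2 exposed to compounds (15 concentrations) in the presence of 3.0uM nilutamide at 37C, 0% CO2.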
# [5] = qHTS assay to identify small molecule agonists of the estrogen receptor beta (ER-beta) signaling pathway - cell viability counter screen (AID 1259380); further: nearly all actives have a fitted effect of over 30% in size
# Outline: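 Same-well viability counter screen. Cells: ER-beta-UAS-bla HEK293T, plated 6 hr before compound, in 2% charcoal-stripped FBS. Compound exposure 16 hr, 37C; viability by CellTiter-Glo luminescence after 30 min at room temperature.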
# [6] = qHTS assay to identify small molecule antagonists of the estrogen receptor beta (ER-beta) signaling pathway - cell viability counter screen (AID 1259382); further: series mostly up to about 92 µM; nearly all actives have a fitted effect of over 55% in size
# Outline: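 Following a 6 hr plating period, HEK293T cells carrying a UAS-driven beta-lactamase reporter under ER-beta control received compounds and 1nM E2 (final). After 16 hr at 37C and 2 hr substrate loading, CellTiter-Glo luminescence indicated viability.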
# [7] = target: Estrogen receptor (Homo sapiens) (UniProt P03372); assay: qHTS assay to identify small molecule agonists of the estrogen receptor alpha (ER-alpha) signaling pathway in the presence of an antagonist (AID 1259383; calls by dose curve; further: top concentration of the series differs between compounds; nearly all actives have a fitted effect of over 15% in size)
# Estrogen receptor (Homo sapiens), sequence (P03372 whole entry, looked up): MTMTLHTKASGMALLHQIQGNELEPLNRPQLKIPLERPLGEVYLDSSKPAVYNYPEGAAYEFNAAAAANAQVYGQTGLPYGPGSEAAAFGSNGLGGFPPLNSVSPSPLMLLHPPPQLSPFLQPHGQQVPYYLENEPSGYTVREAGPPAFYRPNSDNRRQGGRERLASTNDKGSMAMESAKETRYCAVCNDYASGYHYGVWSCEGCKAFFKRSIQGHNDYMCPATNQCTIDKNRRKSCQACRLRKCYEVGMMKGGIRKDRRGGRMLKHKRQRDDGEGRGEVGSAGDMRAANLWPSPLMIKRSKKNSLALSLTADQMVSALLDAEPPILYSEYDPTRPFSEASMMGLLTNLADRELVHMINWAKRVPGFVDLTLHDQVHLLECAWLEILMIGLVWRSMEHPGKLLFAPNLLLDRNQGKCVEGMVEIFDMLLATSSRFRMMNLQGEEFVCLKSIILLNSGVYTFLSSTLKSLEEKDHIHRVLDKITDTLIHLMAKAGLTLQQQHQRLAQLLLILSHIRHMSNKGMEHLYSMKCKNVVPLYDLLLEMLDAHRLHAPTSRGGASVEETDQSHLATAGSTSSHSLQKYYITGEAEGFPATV
# Outline: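 Cells are hormone-deprived for 5 days (charcoal-stripped FBS, no phenol red), plated for 24hr, spiked with 10.0nM ICI-182,780, then dosed at 15 concentrations. After 22hr at 37C, ONE-Glo luminescence reports ERE-luciferase activity.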
# [8] = qHTS assay to identify small molecule agonists or antagonists of the thyroid stimulating hormone receptor (TSHR) signaling pathway - wild type cell line counter screen (AID 1259384; calls by dose curve)
# Outline: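 Wild-type HEK293 cells were plated 18 h at 37 C/5% CO2, pin-dosed with compound plus Ro20-1724 medium, held 30 min at room temperature, then given cAMP-d2 and anti-cAMP-cryptate; fluorescence was read after 1 h. Fifteen concentrations, triplicate.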
# [9] = target: Thyrotropin receptor (Homo sapiens) (UniProt P16473); assay: qHTS assay to identify small molecule antagonists of the thyroid stimulating hormone receptor (TSHR) signaling pathway (AID 1259385; calls by dose curve; further: nearly all actives have a fitted effect of over 20% in size)
# Thyrotropin receptor (Homo sapiens), sequence (P16473 whole entry, looked up): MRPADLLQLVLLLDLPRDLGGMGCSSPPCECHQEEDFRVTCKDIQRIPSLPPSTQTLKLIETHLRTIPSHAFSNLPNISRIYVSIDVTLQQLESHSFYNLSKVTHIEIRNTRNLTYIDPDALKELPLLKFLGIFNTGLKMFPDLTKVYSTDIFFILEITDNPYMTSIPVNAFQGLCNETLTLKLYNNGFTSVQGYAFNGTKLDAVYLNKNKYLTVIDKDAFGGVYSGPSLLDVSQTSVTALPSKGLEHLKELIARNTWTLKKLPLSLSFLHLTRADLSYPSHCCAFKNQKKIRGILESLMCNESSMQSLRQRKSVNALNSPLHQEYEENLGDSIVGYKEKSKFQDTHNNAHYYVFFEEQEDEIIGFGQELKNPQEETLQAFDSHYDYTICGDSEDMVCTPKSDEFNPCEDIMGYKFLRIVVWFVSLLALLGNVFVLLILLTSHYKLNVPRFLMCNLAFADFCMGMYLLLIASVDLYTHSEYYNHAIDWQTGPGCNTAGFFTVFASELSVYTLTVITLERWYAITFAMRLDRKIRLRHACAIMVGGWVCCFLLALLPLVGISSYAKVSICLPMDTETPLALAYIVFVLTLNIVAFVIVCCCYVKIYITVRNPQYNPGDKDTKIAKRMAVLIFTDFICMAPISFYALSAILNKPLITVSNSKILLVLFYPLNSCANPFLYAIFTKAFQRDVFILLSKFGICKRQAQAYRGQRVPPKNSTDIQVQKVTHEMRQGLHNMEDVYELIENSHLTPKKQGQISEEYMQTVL
# Outline: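 TSHR-HEK293 cells were plated and held 18 h at 37C/5% CO2, then given compound plus Ro20-1724 and stimulated with TSH at 1.5 ng/mL final. After 30 min at room temperature, cAMP was detected with cAMP-d2/anti-cAMP-cryptate (1 h) by fluorescence.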
# [10] = qHTS assay to identify small molecule agonists of the estrogen receptor alpha (ER-alpha) signaling pathway in the presence of an antagonist - cell viability counter screen (AID 1259386);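 further: series mostly up to about 92 µM; cells exposed to compounds for 22 h at 37 °C before the viability read; nearly all actives have a fitted effect of over 30% in size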
# Outline: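 Cells are starved of estrogens for 5 days in charcoal-stripped serum, seeded for 24hr and co-treated with ICI-182,780 (10.0nM final) and test compounds. After 22hr at 37C, viability is read as CellTiter-Fluor fluorescence.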
# [11] = target: Progesterone receptor (Homo sapiens) (UniProt P06401); assay: qHTS assay to identify small molecule agonists of the progesterone receptor (PR) signaling pathway (AID 1346784; calls by dose curve; further: nearly all actives have a fitted effect of over 30% in size)
# Progesterone receptor (Homo sapiens), sequence (P06401 whole entry, looked up): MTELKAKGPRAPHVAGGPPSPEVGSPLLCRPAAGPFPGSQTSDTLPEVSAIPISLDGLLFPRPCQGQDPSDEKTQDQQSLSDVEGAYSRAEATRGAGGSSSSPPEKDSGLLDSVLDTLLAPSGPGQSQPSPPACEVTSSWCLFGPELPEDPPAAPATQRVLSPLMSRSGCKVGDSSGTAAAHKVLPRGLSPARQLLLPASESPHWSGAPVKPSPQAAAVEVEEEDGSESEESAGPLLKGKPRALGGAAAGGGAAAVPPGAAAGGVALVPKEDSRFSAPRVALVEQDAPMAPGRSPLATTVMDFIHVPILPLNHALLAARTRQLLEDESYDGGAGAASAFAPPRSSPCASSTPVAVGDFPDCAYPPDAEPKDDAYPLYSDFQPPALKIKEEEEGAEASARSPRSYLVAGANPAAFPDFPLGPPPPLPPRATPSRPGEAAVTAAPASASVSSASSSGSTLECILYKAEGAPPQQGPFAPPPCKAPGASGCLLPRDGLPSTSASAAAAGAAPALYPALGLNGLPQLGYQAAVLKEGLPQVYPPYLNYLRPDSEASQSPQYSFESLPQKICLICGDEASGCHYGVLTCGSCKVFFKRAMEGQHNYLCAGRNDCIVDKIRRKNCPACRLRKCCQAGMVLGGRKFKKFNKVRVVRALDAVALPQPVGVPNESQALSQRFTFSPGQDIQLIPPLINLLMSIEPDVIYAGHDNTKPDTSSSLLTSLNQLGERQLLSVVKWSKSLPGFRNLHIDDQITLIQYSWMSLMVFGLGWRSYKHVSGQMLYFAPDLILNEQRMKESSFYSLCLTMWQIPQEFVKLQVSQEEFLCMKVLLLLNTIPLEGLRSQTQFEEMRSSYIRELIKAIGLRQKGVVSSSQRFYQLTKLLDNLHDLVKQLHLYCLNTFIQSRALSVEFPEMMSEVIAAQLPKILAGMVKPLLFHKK
# Outline: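 Reporter assay, GripTite PR-UAS-bla HEK 293T cells: 16 hr exposure to DMSO-dissolved compounds at 37C, 5% CO2, in steroid-depleted (2% charcoal-stripped FBS) medium; beta-lactamase measured by FRET fluorescence.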
# [12] = target: Progesterone receptor (Homo sapiens) (UniProt P06401); assay: qHTS assay to identify small molecule antagonists of the progesterone receptor (PR) signaling pathway (AID 1346795; active means well fitted inhibition curve with a large enough effect in the signal ratio in the repeat runs, not every such curve was filed as active; the % refers to the signal ratio; further: potency means the concentration at half of the fitted maximal effect)
# Outline: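 Stimulus R5020 at 1 nM final; cells HEK293T PR-UAS-bla; medium with 2% charcoal-stripped FBS; compound exposure 16 hr at 37C, 5% CO2; detection by FRET beta-lactamase substrate, 2 hr, room temperature.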
# [13] = qHTS assay to identify small molecule antagonists of the progesterone receptor (PR) signaling pathway - cell viability counter screen (AID 1346798); further: series mostly up to about 92 µM; nearly all actives have a fitted effect of over 50% in size
# Outline: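 In the same plates used for the beta-lactamase readout, cell viability of compound- and R5020-treated PR-UAS-bla HEK293T cells (16 hr, 37C) was assessed by CellTiter-Glo luminescence.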
# [14] = qHTS assay to identify small molecule agonists of the progesterone receptor (PR) signaling pathway - cell viability counter screen (AID 1346799; calls by dose curve; further: nearly all actives have a fitted effect of over 45% in size; further: potency means the concentration at half of the fitted maximal effect)
# Outline: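 Multiplexed viability read: CellTiter-Glo luminescence, 30 min RT, following LiveBLAzer FRET measurement on PR-UAS-bla HEK293T cells exposed to compounds 16 hr.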
# [15] = qHTS assay to identify small molecule antagonists of the TGF-beta/Smad signaling pathway - cell viability counter screen (AID 1346824); further: nearly all actives have a fitted effect of over 50% in size
# Outline: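 SBE-bla HEK 293T cells were plated overnight at 37 C, then given compounds in DMSO plus TGF-beta1 (added as 0.25 ng/mL solution) for 5 hr. After the bla read, CellTiter-Glo was added to the same wells and luminescence read after 30 min at room temperature.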
# [16] = qHTS assay to identify small molecule agonists of the TGF-beta/Smad signaling pathway - cell viability counter screen (AID 1346829); further: top concentration of the series differs between compounds; nearly all actives have a fitted effect of over 45% in size
# Outline: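 Same-well cytotoxicity: CellTiter-Glo added after the 2 hr room-temperature beta-lactamase substrate step, luminescence measured 30 min later; cells had 5 hr of compound at 37 C.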
# [17] = qHTS assay to identify small molecule agonists of the TGF-beta/Smad signaling pathway (AID 1346859; active means well fitted activation curve with a large enough effect in the signal ratio in the repeat runs, not every such curve was filed as active; the % refers to the signal ratio; further: series mostly up to about 77 µM)
# Outline: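 Screening used HEK 293T SBE-bla cells at 4,000/well. Test agents: 5 hr, 37 C. Detection: FRET substrate, 2 hr RT, then excitation 405 nm with emissions at 460 and 530 nm.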
# [18] = target: Thyrotropin-releasing hormone receptor (Homo sapiens) (UniProt P34981); assay: qHTS assay to identify small molecule antagonists of the thyrotropin-releasing hormone receptor (TRHR) signaling pathway (AID 1346877; active means well fitted inhibition curve with a large enough effect in the repeat runs, not every such curve was filed as active; further: series mostly up to about 51 µM)
# Thyrotropin-releasing hormone receptor (Homo sapiens), sequence (P34981 whole entry, looked up): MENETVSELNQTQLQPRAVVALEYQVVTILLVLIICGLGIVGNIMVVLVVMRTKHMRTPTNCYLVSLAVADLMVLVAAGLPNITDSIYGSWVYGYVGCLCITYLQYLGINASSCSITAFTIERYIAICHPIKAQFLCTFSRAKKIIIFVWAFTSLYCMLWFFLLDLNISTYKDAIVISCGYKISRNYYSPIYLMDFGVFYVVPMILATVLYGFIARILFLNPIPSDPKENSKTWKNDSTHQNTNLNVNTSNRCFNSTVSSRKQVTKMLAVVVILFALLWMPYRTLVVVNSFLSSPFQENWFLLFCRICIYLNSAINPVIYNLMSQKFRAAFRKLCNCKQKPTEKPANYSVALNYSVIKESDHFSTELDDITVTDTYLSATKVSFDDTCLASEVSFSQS
# Outline: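 Cells (TRHR-HEK293) are plated and kept 18 h at 37 °C/5% CO2. A calcium-sensitive dye is added for 2 h, compound follows for 5 min at room temperature, and TRH is then given at 1 nM final.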
# [19] = target: Thyrotropin-releasing hormone receptor (Homo sapiens) (UniProt P34981); assay: qHTS assay to identify small molecule agonists of the thyrotropin-releasing hormone receptor (TRHR) signaling pathway (AID 1346891; calls by dose curve; further: series mostly up to about 58 µM)
# Outline: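 Readout was intracellular calcium fluorescence in TRHR-Hek293 cells. Cells were incubated 18 h, dye-loaded 2 h at 37 °C, and treated with compound in agonist mode.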
# [20] = target: Androgen receptor (Homo sapiens) (UniProt P10275); assay: qHTS assay to identify small molecule agonists of the androgen receptor (AR) signaling pathway in the presence of an antagonist (AID 1259381; calls by dose curve; further: nearly all actives have a fitted effect of over 15% in size)
# Androgen receptor (Homo sapiens), sequence (P10275 whole entry, looked up): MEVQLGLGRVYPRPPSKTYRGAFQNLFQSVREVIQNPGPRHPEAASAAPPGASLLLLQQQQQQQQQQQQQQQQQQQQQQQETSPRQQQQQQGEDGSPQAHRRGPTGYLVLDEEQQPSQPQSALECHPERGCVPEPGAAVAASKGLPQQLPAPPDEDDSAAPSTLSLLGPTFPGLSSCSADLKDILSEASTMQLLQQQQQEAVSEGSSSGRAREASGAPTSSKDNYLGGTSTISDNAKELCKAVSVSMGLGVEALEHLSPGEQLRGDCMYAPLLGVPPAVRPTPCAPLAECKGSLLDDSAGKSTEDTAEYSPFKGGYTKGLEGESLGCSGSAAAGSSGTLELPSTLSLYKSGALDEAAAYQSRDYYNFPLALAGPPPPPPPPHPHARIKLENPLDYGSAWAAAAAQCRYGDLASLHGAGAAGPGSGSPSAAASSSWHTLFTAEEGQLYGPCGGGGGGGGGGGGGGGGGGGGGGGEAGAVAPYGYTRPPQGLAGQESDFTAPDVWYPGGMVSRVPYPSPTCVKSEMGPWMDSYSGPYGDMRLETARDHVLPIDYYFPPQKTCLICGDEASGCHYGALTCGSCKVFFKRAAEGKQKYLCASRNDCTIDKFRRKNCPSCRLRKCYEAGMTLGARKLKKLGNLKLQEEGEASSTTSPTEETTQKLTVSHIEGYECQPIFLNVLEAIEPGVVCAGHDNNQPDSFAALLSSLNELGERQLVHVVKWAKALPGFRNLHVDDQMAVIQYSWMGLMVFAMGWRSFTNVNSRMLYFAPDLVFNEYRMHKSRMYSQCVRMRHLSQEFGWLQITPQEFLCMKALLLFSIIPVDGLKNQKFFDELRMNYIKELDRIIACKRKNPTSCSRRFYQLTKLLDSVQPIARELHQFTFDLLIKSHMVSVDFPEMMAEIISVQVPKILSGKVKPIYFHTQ
# Outline: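 Cells are MDA-kb2 (human breast carcinoma, MMTV-luc, AR/GR responsive). Nilutamide is present at 3.0uM final throughout; compounds are added at 15 concentrations and incubated 16hr at 37C before ONE-Glo luminescence detection.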
Structure (SMILES),Potency [1],Potency [2],outcome [3],Potency [4],Potency [5],Potency [6],Potency [7],outcome [8],outcome [9],Potency [10],Potency [11],Potency [12],Potency [13],Potency [14],outcome [15],Potency [16],outcome [17],Potency [18],outcome [19],Potency [20]
CC(=O)CN(CC(C)=O)N=O,inactive,inactive,inactive,inactive,inactive,inactive,inactive,inactive,inactive,inactive,inactive,inactive,inactive,inactive,inactive,inactive,inactive,inactive,inactive,
CC(C)[N+](C)(CCC(C(N)=O)(c1ccccc1)c1ccccc1)C(C)C,inactive,inactive,inactive,inactive,inactive,inactive,inactive,inactive,inactive,inactive,inactive,inactive,inactive,inactive,inactive,inactive,inactive,inactive,inactive,
N[C@@H]1C[C@H]1c1ccccc1,inactive,inactive,inactive,inactive,inactive,inactive,inactive,inactive,inactive,,inactive,inactive,inactive,inactive,inactive,inactive,inactive,inactive,inactive,inactive
O=P(O)(O)CN(CP(=O)(O)O)CP(=O)(O)O,inactive,inactive,inactive,inactive,inactive,inactive,inactive,inactive,inactive,inactive,inactive,inactive,inactive,inactive,,inactive,inactive,,,
CCCOC(=O)c1cncn1C(C)c1ccccc1 (stereo unspecified),inactive,inactive,inactive,inactive,inactive,inactive,inactive,inactive,,inactive,inactive,inactive,inactive,inactive,,inactive,inactive,inactive,inactive,inactive
C[C@H](CN1CCOCC1)C(C(=O)N1CCCC1)(c1ccccc1)c1ccccc1,inactive,inactive,inactive,inactive,inactive,inactive,inactive,,,inactive,inactive,,inactive,inactive,inactive,inactive,inactive,inactive,inactive,inactive
COC[C@@H](NC(C)=O)C(=O)NCc1ccccc1,inactive,inactive,inactive,inactive,inactive,inactive,,inactive,inactive,inactive,inactive,inactive,inactive,,,inactive,inactive,,,inactive
C/C(=N\NC(=O)Nc1cc(F)cc(F)c1)c1ncccc1C(=O)O,inactive,inactive,inactive,inactive,inactive,inactive,inactive,inactive,inactive,inactive,inactive,inactive,inactive,inactive and 68.6 µM (active),inactive,inactive,inactive,inactive,inactive,
CCCN1CCC[C@@H]2Cc3[nH]ncc3C[C@H]21,inactive,inactive,inactive,inactive,inactive,inactive,inactive,inactive,inactive,inactive,inactive,inactive,inactive,inactive,inactive,inactive,inactive,inactive,inactive,
ClC(Cl)(Cl)Cl,inactive,inactive,inactive,inactive,inactive,inactive,inactive,inactive,inactive,inactive,inactive,inactive,inactive,inactive,inactive,inactive,inactive,inactive,inactive,
CCNc1nc(Cl)nc(NC(C)(C)C)n1,0.969 µM (active),27.3 µM (active),inactive,inactive,inactive,inactive,,,,,inactive,,inactive,inactive,inactive,inactive,inactive,inactive,inactive,inactive
CC(C)N(Cc1ccccc1)C(=O)C(C)(C)C,inactive,inactive,inactive,inactive,inactive,inactive,,inactive,inactive,inactive,inactive,inactive,inactive,,inactive,inactive,inactive,inactive,inactive,inactive
CCOC1Oc2ccc(OS(C)(=O)=O)cc2C1(C)C (stereo unspecified),inactive,inactive,inactive,68 µM (active),inactive,inactive,inactive,inactive,inactive,inactive,inactive,30.4 µM (active),,,inactive,inactive,inactive,inactive,inactive,inactive

# From PubChem BioAssay (Tox21)
